The record followed here is PubChem BioAssay.

Structures are written as SMILES. Calls of active or inactive are those of the source.

For assay [1], the system named is Plasmodium falciparum Sir2 (PF13_0152, Sir2A). Briefly: pfSir2 binders on small-molecule microarrays, primary screen, biochemical, small-molecule microarray, 635 nm fluorescence (AID 1098).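 Also: score merges spot fluorescence intensity with its signal-to-noise ratio.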 The conditions noted are these: small-molecule microarray binding, fluorescence 635 nm; higher = more signal.
Assay [2] in a line: small-molecule microarray binders of probe aDKK1, primary screen, biochemical, biotinylated probe, 635/667 nm fluorescence (AID 1099).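 Also: score merges 667nm spot fluorescence with signal to noise across triplicate slides.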 Conditions: higher = more signal.
The nature of assay [3]: small-molecule microarray binders of probe aCHRDL2, primary screen, biochemical, biotinylated probe, 635/667 nm fluorescence (AID 1100). The conditions noted are these: higher = more signal.
Assay [4] is described as follows: splicing luciferase reporter signal modulators, primary screen, spliceosome inhibition project, cell-based, HEK293, splice +/- reporter (AID 1101).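 Also: HEK293 cells carrying a splicing-competent luciferase reporter gene; test concentration not given here.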 Conditions: luminescence, 24 h, higher = more signal, called active from +8 up or from −8 down. (In general: A reporter such as luciferase makes a cellular process visible.)
Assay [5] deals with Fibroblast growth factor 10 (Homo sapiens) (UniProt O15520). As to the kind of experiment: FGF10 binders on small-molecule microarrays, primary screen, biochemical, small-molecule microarray, 635 nm fluorescence (AID 1102). Conditions: FGF10 binding, fluorescence 635 nm, higher = more signal.
For assay [6], the system named is glycogen synthase kinase-3 (GSK3A per assay name; protocol says GSK3B). As to the kind of experiment: GSK3 binders on small-molecule microarrays, primary screen, biochemical, small-molecule microarray, 635 nm fluorescence, GSK3A (AID 1103). Also: the record names both GSK3A and GSK3B. Conditions: small-molecule microarray binding, fluorescence 635 nm; higher = more signal.
The target of assay [7] is Epidermal growth factor receptor (Homo sapiens) (UniProt P00533). As to the kind of experiment: EGFR binders on small-molecule microarrays, primary screen, biochemical, small-molecule microarray, 635 nm fluorescence (AID 1104).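 Also: score merges 667 nm emission intensity with spot signal to noise over triplicate slides.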 Conditions: EGFR binding, higher = more signal.
The target in assay [8] is Follistatin-related protein 3 (Homo sapiens) (UniProt O95633). As to the kind of experiment: FSTL3 binders on small-molecule microarrays, primary screen, biochemical, small-molecule microarray, 635 nm fluorescence (AID 1105).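 Also: score merges emission near 667 nm and signal to noise per printed spot across three slides.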 Conditions: FSTL3 binding, higher = more signal.
The target in assay [9] is Dickkopf-related protein 1 (Homo sapiens) (UniProt O94907). Briefly: DKK1 binders on small-molecule microarrays, primary screen, biochemical, small-molecule microarray, 635 nm fluorescence scan (AID 1106).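 Also: score merges emission near 667 nm with signal to noise over three replicate slides.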 The conditions noted are these: DKK1 binding, higher = more signal.
Assay [10] relates to Inhibin beta A chain (activin A). As to the kind of experiment: INHBA (activin A) binders on microarrays, primary screen, biochemical, small-molecule microarray, 635 nm fluorescence scan (AID 1107).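 Also: mouse activin A protein probed at 4.33 µg/mL on printed slides; score merges bound-protein fluorescence near 667 nm with spot signal-to-noise.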 The conditions noted are these: small-molecule microarray binding, higher = more signal.
The subject of assay [11] is Human papillomavirus type 1a protein E7 (residues 44-93). Briefly: HPV1a E7 fragment binders on microarrays, primary screen, biochemical, small-molecule microarray, residues 44-93, 635 nm fluorescence (AID 1108).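 Also: E7 fragment applied at 1 µg/mL in TBST for 1 h at 4 C; score combines spot fluorescence with its signal to noise ratio.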 The conditions noted are these: small-molecule microarray binding, fluorescence 635 nm; higher = more signal.
The nature of assay [12]: modulators of HCV replicon luciferase signal, primary screen, HCV replication inhibitor project, Huh7 cells, luciferase reporter (AID 1109).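 Also: huh7 hepatoma cells harbouring a luciferase neomycin HCV replicon reporter; luciferase luminescence as measure of HCV replicon replication; test concentration not given here.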 The conditions noted are these: 48 h, higher = more signal. Background: A replicon is a self-replicating genome or part of one, used to study replication in cells.
Assay [13] addresses Left-right determination factor 2 (Homo sapiens) (UniProt O00292). As to the kind of experiment: LEFTY2 binders on small-molecule microarrays, primary screen, biochemical, small-molecule microarray, 635 nm fluorescence scan (AID 1110). The conditions noted are these: LEFTY2 binding, higher = more signal.
Assay [14] concerns the target Calmodulin-1 (Homo sapiens) (UniProt P0DP23). Briefly: CALM1 binders on microarrays, EGTA buffer, profiling panel, biochemical, small-molecule microarray, Cy5-labelled CALM1 (AID 1111).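 Also: labelled calmodulin applied in Tris saline Tween buffer holding calcium plus EGTA and DTT.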 The conditions noted are these: Cy5-CALM1 binding fluorescence, higher = more signal.
Assay [15] shares this target. Briefly: calcium-bound CALM1 binders on microarrays, profiling panel, artefact control for SMM control-protein annotation, biochemical, small-molecule microarray, Cy5-labelled CALM1, plus calcium (AID 1112).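 Also: score merges spot fluorescence with signal to noise from triplicate slides.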 Conditions: Cy5-CALM1 binding fluorescence, higher = more signal.
Assay [16] can be described thus: small-molecule microarray binders of probe aWnt5a, primary screen, biochemical, biotinylated probe, 635/667 nm fluorescence (AID 1113).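 Also: score merges 667 nm fluorescence intensity with signal-to-noise per printed feature.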 The conditions noted are these: higher = more signal.
The nature of assay [17]: small-molecule microarray binders of probe aShh, primary screen, biochemical, biotinylated probe, 635/667 nm fluorescence (AID 1114).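 Also: probe is biotin-labelled aShh protein from a stem cell growth factor screen; measures binding of labelled protein to compounds printed on the slide; score merges feature fluorescence at 667 nm with signal-to-noise.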 Conditions: higher = more signal.
Assay [18] can be described thus: small-molecule microarray binders of probe aNog, primary screen, biochemical, biotinylated probe, 635/667 nm fluorescence (AID 1115).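 Also: probe is biotinylated aNog protein used at 0.15 µg/mL for 1 h at 4 C; z-score combines 667 nm fluorescence of each spot with its signal to noise.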 The conditions noted are these: higher = more signal.
In assay [19] the target is Torsin-1A-interacting protein 1 (Homo sapiens) (UniProt Q5JTV8). Briefly: LAP1 binders from COS7 cell lysate, primary screen, small-molecule microarray, 635/667 nm fluorescence (AID 1116). Conditions: COS7-hLAP1 lysate binding, 635 nm fluorescence, higher = more signal.
Assay [20] has as its target Alpha-bungarotoxin (Bungarus multicinctus) (UniProt P60615). Briefly: alpha-bungarotoxin binders on microarray, profiling panel, artefact control for SMM control protein annotation, biochemical, small-molecule microarray, Alexa647 label, 635/667 nm fluorescence (AID 1117). Conditions: alpha-BTX-A647 binding fluorescence, higher = more signal.

Sequence of Left-right determination factor 2 (Homo sapiens) (O00292 whole entry, looked up): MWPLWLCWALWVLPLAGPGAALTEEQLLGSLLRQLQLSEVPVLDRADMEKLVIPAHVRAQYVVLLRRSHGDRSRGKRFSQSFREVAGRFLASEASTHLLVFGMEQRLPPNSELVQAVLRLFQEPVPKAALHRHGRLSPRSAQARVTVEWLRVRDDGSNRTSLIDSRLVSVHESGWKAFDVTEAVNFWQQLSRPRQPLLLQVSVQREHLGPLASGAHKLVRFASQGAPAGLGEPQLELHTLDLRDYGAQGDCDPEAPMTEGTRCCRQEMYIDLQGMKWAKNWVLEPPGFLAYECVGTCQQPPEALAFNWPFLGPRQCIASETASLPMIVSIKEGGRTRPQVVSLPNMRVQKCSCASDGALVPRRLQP
Sequence of Alpha-bungarotoxin (Bungarus multicinctus) (P60615 whole entry, looked up): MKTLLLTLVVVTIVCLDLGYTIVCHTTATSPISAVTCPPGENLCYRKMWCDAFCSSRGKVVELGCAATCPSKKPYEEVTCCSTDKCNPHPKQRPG
Sequence of Follistatin-related protein 3 (Homo sapiens) (O95633 whole entry, looked up): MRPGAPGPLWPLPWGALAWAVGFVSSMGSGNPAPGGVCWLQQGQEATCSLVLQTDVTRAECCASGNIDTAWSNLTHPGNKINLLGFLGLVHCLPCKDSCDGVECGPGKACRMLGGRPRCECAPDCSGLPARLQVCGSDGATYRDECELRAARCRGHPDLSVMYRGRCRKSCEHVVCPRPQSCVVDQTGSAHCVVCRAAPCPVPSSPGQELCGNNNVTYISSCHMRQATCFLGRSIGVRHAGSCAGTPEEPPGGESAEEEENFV
Sequence of Dickkopf-related protein 1 (Homo sapiens) (O94907 whole entry, looked up): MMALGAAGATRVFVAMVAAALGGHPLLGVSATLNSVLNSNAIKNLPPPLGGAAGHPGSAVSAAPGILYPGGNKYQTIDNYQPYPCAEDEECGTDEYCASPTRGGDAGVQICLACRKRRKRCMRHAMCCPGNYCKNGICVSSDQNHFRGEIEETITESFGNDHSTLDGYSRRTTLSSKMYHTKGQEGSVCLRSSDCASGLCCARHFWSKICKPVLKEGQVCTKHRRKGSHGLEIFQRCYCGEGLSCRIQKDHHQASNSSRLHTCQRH
Sequence of Epidermal growth factor receptor (Homo sapiens) (P00533 whole entry, looked up): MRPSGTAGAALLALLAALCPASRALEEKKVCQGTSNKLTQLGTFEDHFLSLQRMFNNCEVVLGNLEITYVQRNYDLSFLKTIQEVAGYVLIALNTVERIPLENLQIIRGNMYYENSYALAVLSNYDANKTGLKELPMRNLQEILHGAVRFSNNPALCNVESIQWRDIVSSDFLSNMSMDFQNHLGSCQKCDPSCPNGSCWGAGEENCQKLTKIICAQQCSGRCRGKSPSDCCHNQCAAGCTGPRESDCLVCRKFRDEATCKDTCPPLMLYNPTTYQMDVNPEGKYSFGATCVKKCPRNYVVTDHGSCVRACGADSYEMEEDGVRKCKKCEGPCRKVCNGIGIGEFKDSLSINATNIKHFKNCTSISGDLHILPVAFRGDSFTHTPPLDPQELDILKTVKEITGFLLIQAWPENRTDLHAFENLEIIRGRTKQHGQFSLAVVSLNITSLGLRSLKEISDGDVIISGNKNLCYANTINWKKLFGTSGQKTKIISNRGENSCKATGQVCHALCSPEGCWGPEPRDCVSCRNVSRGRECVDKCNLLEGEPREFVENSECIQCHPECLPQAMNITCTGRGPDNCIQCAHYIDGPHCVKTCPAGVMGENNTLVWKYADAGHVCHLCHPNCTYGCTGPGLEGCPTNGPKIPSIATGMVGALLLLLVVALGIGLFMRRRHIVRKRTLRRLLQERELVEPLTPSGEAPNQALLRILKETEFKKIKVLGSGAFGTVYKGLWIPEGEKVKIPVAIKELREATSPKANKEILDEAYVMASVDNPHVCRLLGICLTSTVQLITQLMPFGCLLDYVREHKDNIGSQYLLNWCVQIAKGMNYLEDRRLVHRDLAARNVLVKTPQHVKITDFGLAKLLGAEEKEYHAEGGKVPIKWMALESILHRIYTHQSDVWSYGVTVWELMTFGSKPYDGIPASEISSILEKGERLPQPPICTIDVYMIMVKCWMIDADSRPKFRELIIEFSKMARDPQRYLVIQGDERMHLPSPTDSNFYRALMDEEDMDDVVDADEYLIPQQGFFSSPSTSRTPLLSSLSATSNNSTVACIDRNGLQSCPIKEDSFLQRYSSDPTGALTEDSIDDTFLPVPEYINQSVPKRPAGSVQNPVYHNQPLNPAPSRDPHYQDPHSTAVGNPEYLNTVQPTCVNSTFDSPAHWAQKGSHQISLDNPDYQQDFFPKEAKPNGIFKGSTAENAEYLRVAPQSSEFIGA
Sequence of Fibroblast growth factor 10 (Homo sapiens) (O15520 whole entry, looked up): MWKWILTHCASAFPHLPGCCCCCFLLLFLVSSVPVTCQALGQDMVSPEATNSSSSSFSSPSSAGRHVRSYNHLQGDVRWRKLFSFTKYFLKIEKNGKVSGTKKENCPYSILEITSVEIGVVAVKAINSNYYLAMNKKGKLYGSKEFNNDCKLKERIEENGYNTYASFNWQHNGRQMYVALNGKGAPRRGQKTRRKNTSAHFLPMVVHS
Sequence of Torsin-1A-interacting protein 1 (Homo sapiens) (Q5JTV8 whole entry, looked up): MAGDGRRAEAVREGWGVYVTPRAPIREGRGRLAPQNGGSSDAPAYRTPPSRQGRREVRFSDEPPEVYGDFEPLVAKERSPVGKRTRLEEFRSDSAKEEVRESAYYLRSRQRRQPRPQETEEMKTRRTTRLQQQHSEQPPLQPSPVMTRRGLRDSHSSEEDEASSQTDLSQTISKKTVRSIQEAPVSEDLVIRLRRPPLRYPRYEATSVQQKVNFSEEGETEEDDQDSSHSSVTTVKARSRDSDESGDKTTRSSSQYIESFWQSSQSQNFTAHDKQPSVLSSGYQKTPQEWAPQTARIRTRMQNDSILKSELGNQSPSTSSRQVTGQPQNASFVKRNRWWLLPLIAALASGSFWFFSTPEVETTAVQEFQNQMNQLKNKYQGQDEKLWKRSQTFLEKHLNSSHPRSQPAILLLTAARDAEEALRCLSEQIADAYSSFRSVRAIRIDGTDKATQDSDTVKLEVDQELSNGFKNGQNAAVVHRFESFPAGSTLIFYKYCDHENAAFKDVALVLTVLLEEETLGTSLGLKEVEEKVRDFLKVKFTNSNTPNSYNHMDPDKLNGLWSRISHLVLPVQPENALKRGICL

Take `CC(=O)NCCCC[C@@H]1NC(=O)[C@H]2C[C@@H](C(=O)O)[C@@H](c3cccc(OCCO)c3)N2C1=O`: the composite z-score in [1] came out at 1.69; in [2], 0.904; in assay [3] it was 0.237; in assay [5], 1.25; in [6], 1.33; in assay [7], 0.556. Besides, the composite z-score in assay [8] turned out to be 1.32; in assay [9], 0.639; in [10], 0.316; in assay [11] it was 1.11; in [13] it was 0.978; in assay [14], 0.0626. The composite z-score in assay [15] is -0.767; in assay [16], 0.27; in assay [17], 0.588; in [18], 1.51; in assay [19], 1.53; in [20], 1.49. Also, the z-score in [4] was 0.345 (inactive); in assay [12], -1.14.
`CCOC(=O)C[C@H]1[C@H](OC(=O)c2ccc(-c3ccccc3)cc2)[C@@H](NC(=O)C2CCCCC2)c2cc(OCCCO)ccc2N1C(=O)Cc1ccc(OC)cc1`: the composite z-score was -0.186 in assay [1]; 0.0229 in assay [2]; 0.0338 in assay [3]; 0.135 in assay [5]; 0.178 in assay [6]; 0.273 in [7]. Besides, the composite z-score in assay [8] was 0.217; in assay [9], 0.0901; in assay [10] it was 0.647; in assay [11], 0.612; in assay [13], 0.4; in assay [14], 1.07. The composite z-score in assay [15] is 0.881; in [16], -0.0523; in assay [17] it was -0.571; in assay [18], -0.638; in assay [19], 0.527; in assay [20], 0.333. Besides, the z-score in assay [4] was -0.772 (inactive); in assay [12], -1.57.
As for `COc1ccc([Si](C)(C)[C@H]2[C@H](CC(=O)N3CCC[C@H]3CO)O[C@@]3(C(=O)N(C)c4ccccc43)[C@@H]2C)cc1`, the composite z-score in assay [1] is 0.364; in [2], 0.214; in [3], -0.159; in assay [5] it was 0.105; in assay [6] it was -0.102; in assay [7] it was 0.335. Besides, the composite z-score in assay [8] was 0.705; in assay [9] it was 0.588; in [10], 1.48; in [11] it was 0.442; in assay [13] it was 0.239; in [14] it was -0.13. Further, the composite z-score is 0.297 in [15]; -0.0721 in [16]; -0.0368 in [17]; -0.0094 in assay [18]; 1.13 in [19]; 0.557 in assay [20]. The z-score was 0.361 (inactive) in assay [4] and -0.812 in [12].
Consider `COc1ccc(CCNC(=O)[C@@H]2c3ccccc3C(=O)N(Cc3cc(F)cc(C(F)(F)F)c3)[C@H]2c2ccc(CO)cc2)cc1`, for which the composite z-score came out at 0.181 in [1]; 1.89 in [2]; 0.877 in assay [3]; 0.12 in [5]; 0.765 in [6]; 0.321 in assay [7]. Further, the composite z-score in [8] was 1.1; in assay [9], 0.157; in assay [10], 1.08; in [11], 0.45; in [13], 0.262; in assay [14], 1.05. Also, the composite z-score is 0.197 in assay [15]; 0.0438 in assay [16]; -0.314 in [17]; 1.86 in assay [18]; 1.59 in [19]; 0.715 in [20]. The z-score in [4] was -0.267 (inactive); in assay [12], -0.989.
In the case of `CCOC(=O)C1=CCC(c2ccncc2)N(S(=O)(=O)c2ccc(C)cc2)C1` (stereo not given), the composite z-score in assay [1] turned out to be 1.03; in [2], 0.205; in [3] it was 0.198; in [5] it was 1.34; in [6] it was 1.29; in assay [7], 0.432. The composite z-score stood at 1.05 in assay [8]; 0.332 in assay [9]; 0.856 in assay [10]; 1.47 in assay [11]; 0.502 in assay [13]; 1.61 in assay [14]. For the same molecule, the composite z-score in [15] was 0.276; in [16], -0.0125; in assay [17], -0.154; in assay [18] it was -0.389; in assay [19], 2.15; in assay [20], 0.842. Moreover, the z-score in assay [4] is -1.3 (inactive); in [12], -2.8.
Consider `C[N+](C)(C)CCCC[C@@H]1NC(=O)[C@H]2C[C@@H](C(=O)NCCCCCN)[C@@H](c3ccc(O)cc3)N2C1=O`, for which the composite z-score is 0.977 in [1]; 0.876 in [2]; 0.863 in assay [3]; 1.53 in assay [5]; 1.34 in [6]; 0.243 in assay [7]. Moreover, the composite z-score is 0.58 in assay [8]; 0.89 in assay [9]; 0.617 in assay [10]; -0.0195 in assay [11]; 1.34 in [13]; 1.67 in [14]. For the same molecule, the composite z-score in assay [15] is 0.631; in assay [16], -0.0403; in assay [17], -0.0886; in assay [18] it was 0.177; in assay [19] it was 1.52; in assay [20], 2.54. Further, the z-score in [4] was 0.127 (inactive); in assay [12] it was 0.493.
